Measured values: the OligoGym collection

biological target: TIMM44; assay: pooled miR-30 sensor sort-seq; sequence = guide strand; conditions: shRNA

Going from ATCACTTTTACTGACTTCGTGA to TTCTTGTTTGACATTATCTAGC, the sensor-assay potency score (higher = more potent) falls from 0.235 to -0.514.

Going from TTGACATTATCTAGCAAGCCGG to TTCCGTAGCACCTCGCTCGTCC, the sensor-assay potency score (higher = more potent) rises from -1.12 to 1.18.

For TAAGTAGCTTCATAGCACCAGT, the sensor-assay potency score (higher = more potent) was -0.441.

biological target: TIMM50; assay: as above; conditions: shRNA

Going from TGATCATCTGTCTATAATCTTT to TGAAATATCCTTTACATGGTGT, the sensor-assay potency score (higher = more potent) rises from -1.49 to 0.0469.

Going from TAGACGACGCTCACAGTCCCAC to TTTGCTTCTGACTAGTCTCCTG, the sensor-assay potency score (higher = more potent) rises from -0.936 to -0.00854.

Going from ATTCAGACATGAAATATCCTTT to TATCAATGAGTGGAAACGCAGT, the sensor-assay potency score (higher = more potent) falls from 0.389 to -1.04.

Compared with TGTCCATCCATGTATCTTGTGG, TTGAAATATTTGTATGTCCGGC is higher in sensor-assay potency score (higher = more potent): -0.521 for the first, -0.0672 for the second.

Going from TACATGGTGTCCATCCATGTAT to TTGCTTCTGACTAGTCTCCTGG, the sensor-assay potency score (higher = more potent) rises from -1 to -0.18.

TTCTGCTTGTTGGACTTGGAGA showed a sensor-assay potency score (higher = more potent) of -1.03.
